# Unmarked numbers belong to inactive results. The list shows a part of the results. Active and inactive are the calls of the source. Cut-off read from the data, not from the text of the source, unless noted: active = inhibition above about 28%; inactive = the rest.
# Columns and labels:
# [1] = target: Nuclear receptor coactivator 3 (Homo sapiens) (UniProt Q9Y6Q9); assay: NCOA3 GAL4-fusion reporter inhibition – cell-based, luminescence, quadruplicate, confirmation (AID 588792;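 active = mean inhibition over 43.08%, the solvent-only control mean plus 3 SD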;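 note: 0% = DMSO treated cells and 100% = gossypol at 36 µM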); conditions: HEK293 GAL4-SRC3 luciferase reporter, at 3.6 µM, active compounds read high
# [2] = system: transactivating tegument protein VP16 (Human herpesvirus 1), Gal4-VP16 luciferase reporter; assay: repression of VP16-driven luciferase reporter – cell-based, luminescence, high throughput, counter-screen for SRC3 inhibitor project (AID 588794; in the data active = inhibition above about 30%); conditions: mammalian cells, at 3.6 µM, active compounds read high
# [3] = target: Nuclear receptor coactivator 1 (Homo sapiens) (UniProt Q15788); assay: NCOA1 GAL4-fusion reporter inhibition – cell-based, luminescence, quadruplicate, confirmation (AID 588820;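 active = mean inhibition above 46.68%, the untreated control wells mean plus 3 SD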;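 note: 0% = DMSO wells and 100% = gossypol 36 µM treated wells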); conditions: HEK293 GAL4-SRC1 luciferase reporter, at 3.6 µM, active compounds read high
# [4] = repression of VP16-driven luciferase reporter – cell-based, luminescence, high throughput, counter-screen for SRC1 inhibitor project (AID 588824; in the data active = inhibition above about 25%); conditions: cell-based VP16 transactivation luciferase luminescence; at 3.6 µM; active compounds read high
# [5] = StAR promoter reporter inhibitors, counter-screen for LRH-1 inverse agonist project, cell-based, luminescence, high throughput (AID 651611); conditions: StAR promoter luciferase reporter counterscreen, at 3.6 µM, active compounds read high
# [6] = target: Nuclear receptor subfamily 5 group A member 2 (Homo sapiens) (UniProt O00482); assay: NR5A2 activity suppression in reporter cells – cell-based, luminescence, confirmation (AID 651613; in the data active = inhibition above about 42%;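 note: HEK293T cells co-transfected with LRH-1 and StAR promoter luciferase reporter; 0% = vehicle wells and 100% = parental cells lacking receptor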); conditions: cell-based LRH-1 luciferase reporter, inverse agonism; at 3.6 µM; active compounds read high
# [7] = target: Steroidogenic factor 1 (Homo sapiens) (UniProt Q13285); assay: inverse agonism at SF1 nuclear receptor – cell-based, luminescence, high throughput, counter-screen for LRH-1 inverse agonist project (AID 651614; in the data active = inhibition above about 44%;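 note: cells cotransfected with StAR promoter reporter and SF1 expression vector; 0% = vehicle on cells with receptor and 100% = vehicle on cells lacking receptor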); conditions: cell-based SF1 luciferase reporter, at 3.6 µM, active compounds read high
# [8] = compounds suppressing VP16-driven luciferase signal – cell-based, luminescence, high throughput, counter-screen for LRH-1 inverse agonist project (AID 651615; in the data active = inhibition above about 33%); conditions: Gal4-VP16 luciferase reporter cells, at 3.6 µM, active compounds read high
# [9] = reduced OD of V66 E. coli with T4 gene 2 phage – absorbance, RecBCD inhibitor project, confirmation (AID 651982;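 active = mean inhibition over triplicates exceeding the hit threshold derived in the original primary screen, cut at about 11% in these data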); conditions: E. coli V66 + T4 2- phage, growth OD; at 11.9 µM; active compounds read high
# [10] = bacterial growth inhibition – absorbance, high throughput, counter-screen for RecBCD inhibitor project (AID 651983; in the data active = inhibition above about 20%;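 note: E. coli strain V66 grown with compound alone and no phage infection; 0% = bacteria with DMSO vehicle only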); conditions: E. coli viability, absorbance (OD) growth; at 11.9 µM; active compounds read high
# [11] = reduced optical density, T4-challenged addAB+ bacteria – absorbance, E. coli V3065, T4 phage, counter-screen for RecBCD inhibitor project, confirmation (AID 651984;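 active = mean inhibition above the solvent-only control wells' mean plus 3 SD, cut at about 22% in these data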;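 note: higher means less bacterial growth from phage killing when AddAB is blocked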); conditions: E. coli expressing H. pylori AddAB + T4 phage, OD growth; at 11.9 µM; active compounds read high; gene 2 mutant T4, recBCD-deleted host
# [12] = system: transactivating tegument protein VP16 (Human herpesvirus 1); assay: compounds suppressing VP16-driven luciferase signal – cell-based, luminescence, single concentration, counter-screen for SRC2 inhibitor project (AID 652007; in the data active = inhibition above about 36%); conditions: cell-based VP16 transactivation luciferase reporter, at 8.9 µM, active compounds read high
# [13] = target: Nuclear receptor coactivator 2 (Homo sapiens) (UniProt Q15596); assay: inhibition of GAL4-SRC2 driven luciferase expression – cell-based, luminescence, HEK293, triplicate, confirmation (AID 652008;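 active = mean inhibition above 46.5%, the solvent-only control mean plus 3 SD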;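 note: 0% = DMSO-treated cells and 100% = Gossypol at 36 µM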); conditions: HEK293 GAL4-SRC2 luciferase reporter, at 8.9 µM, active compounds read high
# Nuclear receptor coactivator 2 (Homo sapiens), sequence (Q15596 whole entry, looked up, the tested form may be a part): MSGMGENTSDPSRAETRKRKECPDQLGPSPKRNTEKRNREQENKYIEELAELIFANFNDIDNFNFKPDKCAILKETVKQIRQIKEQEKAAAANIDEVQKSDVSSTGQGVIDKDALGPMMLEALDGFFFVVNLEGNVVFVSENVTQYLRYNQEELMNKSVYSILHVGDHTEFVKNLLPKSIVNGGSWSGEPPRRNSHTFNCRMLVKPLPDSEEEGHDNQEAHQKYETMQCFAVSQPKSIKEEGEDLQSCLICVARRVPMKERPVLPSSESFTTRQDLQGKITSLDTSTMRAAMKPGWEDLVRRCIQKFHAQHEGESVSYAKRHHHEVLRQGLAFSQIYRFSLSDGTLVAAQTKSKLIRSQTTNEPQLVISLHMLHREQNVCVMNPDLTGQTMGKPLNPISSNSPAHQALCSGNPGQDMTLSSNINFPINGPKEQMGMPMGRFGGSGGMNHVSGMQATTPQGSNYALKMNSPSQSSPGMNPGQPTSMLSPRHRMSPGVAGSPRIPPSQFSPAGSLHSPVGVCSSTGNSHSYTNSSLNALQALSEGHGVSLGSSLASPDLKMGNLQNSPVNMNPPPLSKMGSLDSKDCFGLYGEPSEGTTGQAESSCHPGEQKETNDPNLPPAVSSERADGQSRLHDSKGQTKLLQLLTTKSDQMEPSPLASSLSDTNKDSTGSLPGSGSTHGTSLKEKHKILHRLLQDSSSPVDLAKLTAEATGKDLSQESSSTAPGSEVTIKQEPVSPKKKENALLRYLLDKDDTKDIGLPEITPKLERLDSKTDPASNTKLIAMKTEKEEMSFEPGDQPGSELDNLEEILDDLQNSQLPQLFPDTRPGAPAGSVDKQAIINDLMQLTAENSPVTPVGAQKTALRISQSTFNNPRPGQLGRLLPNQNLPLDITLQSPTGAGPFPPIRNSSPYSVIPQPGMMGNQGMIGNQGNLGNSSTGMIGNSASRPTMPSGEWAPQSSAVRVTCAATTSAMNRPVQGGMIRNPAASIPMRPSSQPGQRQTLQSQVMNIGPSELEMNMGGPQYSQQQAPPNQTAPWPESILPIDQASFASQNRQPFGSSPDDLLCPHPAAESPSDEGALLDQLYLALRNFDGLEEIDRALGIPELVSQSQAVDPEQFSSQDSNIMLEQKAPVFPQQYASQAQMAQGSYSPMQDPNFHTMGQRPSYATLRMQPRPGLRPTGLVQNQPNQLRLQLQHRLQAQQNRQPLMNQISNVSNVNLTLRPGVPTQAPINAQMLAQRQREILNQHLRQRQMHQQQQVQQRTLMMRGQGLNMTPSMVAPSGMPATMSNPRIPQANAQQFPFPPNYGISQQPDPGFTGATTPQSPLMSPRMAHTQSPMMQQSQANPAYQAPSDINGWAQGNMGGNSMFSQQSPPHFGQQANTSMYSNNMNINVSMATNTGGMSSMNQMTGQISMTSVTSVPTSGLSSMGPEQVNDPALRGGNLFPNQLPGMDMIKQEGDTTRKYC
# Nuclear receptor subfamily 5 group A member 2 (Homo sapiens), sequence (O00482 whole entry, looked up): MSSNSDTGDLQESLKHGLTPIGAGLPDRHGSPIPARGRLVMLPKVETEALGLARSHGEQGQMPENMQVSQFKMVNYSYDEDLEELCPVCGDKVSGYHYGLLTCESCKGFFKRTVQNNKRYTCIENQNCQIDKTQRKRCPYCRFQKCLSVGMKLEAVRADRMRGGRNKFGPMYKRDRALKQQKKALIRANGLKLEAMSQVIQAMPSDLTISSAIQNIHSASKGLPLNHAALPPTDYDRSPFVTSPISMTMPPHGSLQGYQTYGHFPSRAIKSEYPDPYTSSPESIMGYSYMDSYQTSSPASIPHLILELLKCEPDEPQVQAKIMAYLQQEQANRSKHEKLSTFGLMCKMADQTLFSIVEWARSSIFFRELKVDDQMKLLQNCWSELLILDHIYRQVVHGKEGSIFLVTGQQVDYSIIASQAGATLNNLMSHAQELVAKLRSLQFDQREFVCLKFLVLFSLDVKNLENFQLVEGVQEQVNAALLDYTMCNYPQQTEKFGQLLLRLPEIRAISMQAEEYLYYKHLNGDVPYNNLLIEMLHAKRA
# Nuclear receptor coactivator 1 (Homo sapiens), sequence (Q15788 whole entry, looked up, the tested form may be a part): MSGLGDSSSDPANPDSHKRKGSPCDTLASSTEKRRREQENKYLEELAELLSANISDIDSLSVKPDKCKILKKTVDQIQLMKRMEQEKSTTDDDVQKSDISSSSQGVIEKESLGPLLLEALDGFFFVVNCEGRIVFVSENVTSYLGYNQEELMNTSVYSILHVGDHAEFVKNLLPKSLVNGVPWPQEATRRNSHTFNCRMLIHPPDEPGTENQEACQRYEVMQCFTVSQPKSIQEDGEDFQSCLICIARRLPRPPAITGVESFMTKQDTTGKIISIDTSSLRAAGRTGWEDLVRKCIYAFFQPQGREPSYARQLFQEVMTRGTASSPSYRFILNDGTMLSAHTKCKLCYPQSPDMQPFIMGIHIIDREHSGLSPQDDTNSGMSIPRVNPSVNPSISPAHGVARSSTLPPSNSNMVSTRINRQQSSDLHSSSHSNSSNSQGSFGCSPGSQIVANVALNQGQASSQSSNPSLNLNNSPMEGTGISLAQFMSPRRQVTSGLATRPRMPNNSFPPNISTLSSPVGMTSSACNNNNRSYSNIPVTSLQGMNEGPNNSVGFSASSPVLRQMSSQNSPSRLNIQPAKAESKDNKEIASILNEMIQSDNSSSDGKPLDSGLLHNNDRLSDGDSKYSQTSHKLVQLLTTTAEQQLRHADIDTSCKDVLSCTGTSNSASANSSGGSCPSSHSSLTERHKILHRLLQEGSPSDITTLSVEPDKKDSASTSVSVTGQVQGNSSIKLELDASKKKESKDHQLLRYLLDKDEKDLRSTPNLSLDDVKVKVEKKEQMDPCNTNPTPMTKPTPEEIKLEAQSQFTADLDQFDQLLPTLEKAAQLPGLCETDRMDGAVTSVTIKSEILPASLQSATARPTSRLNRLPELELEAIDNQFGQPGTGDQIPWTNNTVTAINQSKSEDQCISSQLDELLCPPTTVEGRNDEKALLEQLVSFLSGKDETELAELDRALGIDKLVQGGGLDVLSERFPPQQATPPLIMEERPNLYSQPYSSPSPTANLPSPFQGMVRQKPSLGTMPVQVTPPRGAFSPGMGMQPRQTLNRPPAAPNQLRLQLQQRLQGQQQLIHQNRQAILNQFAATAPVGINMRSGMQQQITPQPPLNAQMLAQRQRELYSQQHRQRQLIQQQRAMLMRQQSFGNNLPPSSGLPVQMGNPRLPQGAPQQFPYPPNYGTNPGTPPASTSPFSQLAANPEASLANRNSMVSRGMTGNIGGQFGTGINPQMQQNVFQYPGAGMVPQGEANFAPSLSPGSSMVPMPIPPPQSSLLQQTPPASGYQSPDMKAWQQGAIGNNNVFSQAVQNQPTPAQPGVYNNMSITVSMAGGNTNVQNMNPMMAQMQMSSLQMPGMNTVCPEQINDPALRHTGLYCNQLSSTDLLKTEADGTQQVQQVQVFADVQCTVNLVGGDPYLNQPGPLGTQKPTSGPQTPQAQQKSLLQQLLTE
# Nuclear receptor coactivator 3 (Homo sapiens), sequence (Q9Y6Q9 whole entry, looked up, the tested form may be a part): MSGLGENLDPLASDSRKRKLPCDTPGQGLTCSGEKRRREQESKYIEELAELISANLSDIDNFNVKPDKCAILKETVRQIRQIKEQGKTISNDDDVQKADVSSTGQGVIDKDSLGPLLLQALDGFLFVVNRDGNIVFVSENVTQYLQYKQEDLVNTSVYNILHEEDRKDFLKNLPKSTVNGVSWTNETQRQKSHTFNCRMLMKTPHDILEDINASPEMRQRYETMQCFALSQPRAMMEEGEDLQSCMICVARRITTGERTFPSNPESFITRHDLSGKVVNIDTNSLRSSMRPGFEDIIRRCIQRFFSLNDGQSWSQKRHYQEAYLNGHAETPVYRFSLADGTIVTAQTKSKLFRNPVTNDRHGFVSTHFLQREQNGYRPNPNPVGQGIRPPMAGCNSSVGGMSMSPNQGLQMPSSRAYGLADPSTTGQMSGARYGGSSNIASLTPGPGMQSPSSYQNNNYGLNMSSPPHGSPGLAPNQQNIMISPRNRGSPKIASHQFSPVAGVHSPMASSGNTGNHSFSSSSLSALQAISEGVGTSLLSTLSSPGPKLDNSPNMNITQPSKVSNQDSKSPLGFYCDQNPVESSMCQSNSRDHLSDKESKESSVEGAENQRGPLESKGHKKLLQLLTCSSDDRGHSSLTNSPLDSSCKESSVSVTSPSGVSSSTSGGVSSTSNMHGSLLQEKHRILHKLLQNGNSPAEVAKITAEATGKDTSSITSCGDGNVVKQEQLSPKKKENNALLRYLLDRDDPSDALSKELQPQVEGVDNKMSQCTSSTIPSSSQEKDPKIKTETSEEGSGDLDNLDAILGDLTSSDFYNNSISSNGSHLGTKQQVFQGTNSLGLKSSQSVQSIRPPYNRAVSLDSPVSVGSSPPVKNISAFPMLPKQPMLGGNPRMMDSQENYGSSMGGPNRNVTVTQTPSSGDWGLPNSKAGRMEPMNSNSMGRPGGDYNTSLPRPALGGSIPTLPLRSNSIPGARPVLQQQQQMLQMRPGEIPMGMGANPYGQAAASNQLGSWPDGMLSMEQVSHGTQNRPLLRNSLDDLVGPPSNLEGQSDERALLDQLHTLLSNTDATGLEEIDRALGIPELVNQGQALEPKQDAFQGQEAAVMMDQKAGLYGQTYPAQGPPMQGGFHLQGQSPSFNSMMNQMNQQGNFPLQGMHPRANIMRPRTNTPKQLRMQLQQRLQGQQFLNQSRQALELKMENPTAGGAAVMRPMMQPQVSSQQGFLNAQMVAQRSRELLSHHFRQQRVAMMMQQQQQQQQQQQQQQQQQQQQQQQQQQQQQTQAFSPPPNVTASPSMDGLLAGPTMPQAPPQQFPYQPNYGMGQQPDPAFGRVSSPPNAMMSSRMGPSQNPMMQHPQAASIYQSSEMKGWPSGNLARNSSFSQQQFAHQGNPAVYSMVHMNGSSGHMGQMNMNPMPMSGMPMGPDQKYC
Compound,inhibition [1],inhibition [2],inhibition [3],inhibition [4],inhibition [5],inhibition [6],inhibition [7],inhibition [8],inhibition [9] [%],inhibition [10] [%],inhibition [11] [%],inhibition [12],inhibition [13]
CC[C@H]1CN2CCc3cc(OC)c(OC)cc3C2C[C@@H]1C[C@H]1NCCc2cc(OC)c(OC)cc21 (stereo partly specified),97.5% (active),96% (active),91.5% (active),94.6% (active),95.7% (active),110% (active),98% (active),97.2% (active),,,,,
Cc1ccc(S(=O)(=O)Nc2ccccc2C(=O)Nc2nc(-c3ccc(F)cc3)cs2)cc1,20.7%,27.8%,20.1%,37% (active),42.1% (active),82.7% (active),80.3% (active),72.4% (active),,,,,
Cc1cc([N+](=O)[O-])nn1Cc1ccc(C(=O)N/N=C/c2ccc(O)cc2O)cc1,54.5% (active),63.4% (active),48.5% (active),66.9% (active),80.8% (active),97% (active),88.1% (active),87.9% (active),,,,,
O=C(NN=Cc1ccccc1O)NN=Cc1ccccc1O,48.5% (active),80% (active),24.6%,77.1% (active),69.9% (active),97.3% (active),86.7% (active),81.8% (active),1.25,2.69,6.88,,
NC(=S)NN=Cc1nccc2ccccc12,80% (active),26.7%,58.1% (active),20.9%,74.9% (active),89.8% (active),79% (active),20.6%,,,,,
CC[n+]1ccccc1/C=C1\Sc2ccc(C)cc2N1C,25.7%,64.6% (active),23.8%,67.7% (active),40% (active),75.7% (active),70.3% (active),74.5% (active),,,,,
CCC1=C(CC2NCCc3ccccc32)CC2c3cc(OC)c(OC)cc3CCN2C1 (stereo unspecified),90.6% (active),84.9% (active),63.7% (active),85.7% (active),87.4% (active),98.3% (active),88.3% (active),93.9% (active),,,,47.1% (active),52.6% (active)
NC(=O)c1cc2ccncc2c2ccccc12,80.3% (active),64.8% (active),78.5% (active),59.3% (active),42.8% (active),62.1% (active),58.1% (active),77.2% (active),,,,20.5%,68.9% (active)
Cc1ccc(C(=O)N/N=C/c2ccc([N+](=O)[O-])s2)cc1,54.5% (active),39.1% (active),33.7%,44.4% (active),70.3% (active),83.9% (active),75.6% (active),52.3% (active),,,,82.5% (active),92.4% (active)
COc1ccc(S(=O)(=O)N2CCOCC2)cc1NC(=O)CCNC(=O)c1ccc([N+](=O)[O-])cc1,88.6% (active),60.8% (active),75.6% (active),33.3% (active),89.2% (active),99.3% (active),95.5% (active),72.9% (active),,,,4.19%,49.4% (active)
CCOC(=O)c1ccc(NC(=O)c2ccc(C)c(S(=O)(=O)N3CCOCC3)c2)cc1,31.4%,47.9% (active),3.47%,54.1% (active),65.1% (active),50.5% (active),66.5% (active),66% (active),,,,47.4% (active),33.8%
Cc1ccc(N(Cc2cc(=O)[nH]c3ccccc23)C(=O)CCl)c(C)c1,55.3% (active),34.3% (active),34.3%,24.6%,37.3% (active),72.4% (active),75.5% (active),46% (active),,,,44.4% (active),60% (active)
COc1ccc2cc3c(N)nn(C(=O)c4ccccc4Cl)c3nc2c1,74.4% (active),64.5% (active),60.9% (active),62.6% (active),47.3% (active),75.6% (active),59.1% (active),81.6% (active),,,,-12.1%,50% (active)
CC1CCCN(c2ncnc3c2cnn3-c2ccc(Cl)cc2)C1 (stereo unspecified),88.7% (active),84.3% (active),74.4% (active),71.4% (active),80.3% (active),60.3% (active),79.2% (active),66.5% (active),,,,82% (active),93.9% (active)
Cc1cc(C(=O)CSc2nc3ccccc3[nH]2)c(C)n1CC1CCCO1 (stereo unspecified),5.02%,30.5% (active),-86.8%,-6.65%,-34.6%,-80.8%,-1.87%,32.9% (active),,,,31.5%,50.9% (active)

# Reference: PubChem BioAssay
